According to the supplement of paper PMC13380429:

Experiments:
[1] = test system: Vero E6 infected with SARS-CoV-2; test: morphology score (similarity to uninfected cells); higher = more like uninfected cells; conditions: 24 h
[2] = test system: Vero E6 infected with SARS-CoV-2; test: SARS-CoV-2 infection rate relative to infected DMSO; higher = more infection, active = 60 or less; conditions: 24 h

Compound | morphology score [1] | SARS-CoV-2 infection rate [2]
CCN1CCC[C@H]1CNC(=O)c1c(OC)ccc(Br)c1OC [remoxipride] (10 µM) | 0.159 | 98.5% (inactive)
CC(C)NCC(O)COc1cccc2ccccc12 (stereo not given) [propranolol] (10 µM) | 0.148 | 103% (inactive)
COc1ccc(C(=O)c2ccccc2O)c(O)c1 [dioxybenzone] (0.833333 µM) | 0.165 | 88% (inactive)
CN1CCC(=C2c3ccccc3CCc3sccc32)CC1 [pizotifen] (10 µM) | 0.285 | 94.5% (inactive)
Nc1nc2c(ncn2COCCO)c(=O)[nH]1 [acyclovir] (10 µM) | 0.109 | 104% (inactive)
